Rows were chosen to be rich in hits. Some 19% of all compounds tested hit in one or more screens of this group.
Shiga toxin inh: Shiga toxin inhibition | actives 9.2% (n = 290,000) | inhibition, % at 38.7 µM | Vero cells, Shiga toxin protein synthesis inhibition reporter | AID 2315; in the data active = inhibition mostly above about 28%, no sharp cut-off; inactive = mostly below about 43%; also: 0% is about no effect
Pf growth 96h: inhibits malaria parasite growth, 96 h | actives 6.9% (n = 320,000) | Potency, µM (top dose mostly 28.7 µM), inactives show at the highest dose activity change, negative = inhibition, hits mostly inhibitors | P. falciparum luciferase reporter growth, 96 h; also: potency is read from the fitted curve at half-maximal effect; % is scaled to controls: 0 for no effect and ±100 for the full control effect
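P. falciparum expressing integrated firefly luciferase grown in erythrocytes (2% hematocrit, 0.05% parasitemia final) with compounds for 96 hours at 37 C, 5% CO2. Growth inhibition read as loss of luminescence after adding luciferase detection reagent.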
SARS PLpro yeast: inhibitors of SARS-CoV papain-like protease in yeast; S. cerevisiae expressing SARS-CoV PLpro, growth rescue; Potency, µM (highest dose often 32.9 µM), for inactives: at the highest dose activity, positive = growth rescue, most hits filed as activators; actives 0.19% (n = 330,000); AID 485353; calls by dose curve; also: potency is read from the fitted curve at half-maximal effect; 0% is about no effect; nearly all actives have a fitted effect of over 55% in size
Pf growth 48h: P. falciparum growth inhibition at 48 hours (one generation); P. falciparum luciferase growth in erythrocytes, 48 h; Potency, µM (doses to about 28.7 µM), inactives show top-dose activity change, negative = inhibition, hits mostly inhibitors; actives 5.9% (n = 310,000); also: potency is read from the fitted curve at half-maximal effect; % is scaled to controls: 0 for no effect and ±100 for the full control effect
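Luminescence readout; reporter = integrated firefly luciferase in P. falciparum. RBC culture at 2% hematocrit, 0.1% parasitemia final, 37 C/5% CO2; decreased signal taken as growth inhibition.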
CHX counter: counter-screen hit for Shiga toxin inhibitors, cycloheximide; max response, %; actives 12% (n = 300,000); cell reporter, cycloheximide protein synthesis inhibition counterscreen; in the data active = max response mostly above about 13%, no sharp cut-off; inactive = mostly below about 14%; also: read at 38.3 µM for the half of the compounds with a filed dose; 0% is about no effect
AMA1-RON2 inh: inhibitors of Plasmodium falciparum AMA1-RON2 interaction; AlphaScreen AMA1-biotinylated RON2 peptide binding; actives 0.2% (n = 360,000); AID 720542; Potency, µM (doses to about 58.2 µM), inactives show top-dose activity change, negative = inhibition, actives largely listed as inhibitors;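 also: potency is read from the fitted curve at half-maximal effect; 0% = vehicle wells and -100% = peptide control; nearly all actives have a fitted effect of over 45% in size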
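AMA1 (3D7) with his tag at 25 nM final met compounds first, then biotinylated RON2 peptide at 25 nM; detection used donor plus acceptor beads, 10 µg/mL apiece, read by AlphaScreen after 30 min at room temperature.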
Active calls of the source: *; ? = inconclusive; . = no result shown; [ ] = remark or other dose. Unless noted, calls follow the shape of the dose curve; as a rule, active = well fitted curve in the direction sought with a large enough effect; inconclusive = small, poorly fitted or top-dose-only effect, or another doubt; inactive = no such curve, though single readings can be large; an effect the other way counts as inactive or inconclusive.

SMILES | Shiga toxin inh | Pf growth 96h | SARS PLpro yeast | Pf growth 48h | CHX counter | AMA1-RON2 inh
Cc1cc(C)nc(NC(=O)c2ccc3c(c2)OCO3)c1 | 85* | ? | -3% | 200% | 46* | .
O=C(O)c1c[nH]c(=O)c2ccccc12 | 2 | 13% | 0% | ? | 3 | 0%
CCOc1ccc(OCC)c(NC(=O)C2CCN(S(=O)(=O)c3cccc4nonc34)CC2)c1 | -15 | 13µM* | 5% | . | -2 | 27%
COc1ccccc1-c1cc(C(=O)NN)[nH]n1 | 17 | 2% | -1% | -23% | 11 | 90%
Nc1nc(Sc2ccc(C(F)(F)F)cc2[N+](=O)[O-])n[nH]1 | 18 | ? | 14% | . | -1 | 6%
CSc1ccccc1NC(=O)C(=O)c1c[nH]c2ccccc12 | 117* | 99% | -2% | 160% | 42* | -8%
CC(/C=C/c1ccc2c(c1)OCO2)=N\NC(=O)c1cccc([N+](=O)[O-])c1 | 35 | ? | 10% | . | 20* | 56%
Cc1cccc(CC(C)NC(=O)CCc2nnc(-c3ccccc3)o2)n1 (centres undefined) | 22 | ? | 2% | -8% | 13* | 7%
COc1ccc(NC(=O)c2ccc(-c3ccc([N+](=O)[O-])cc3)o2)cc1OC | 9 | 6% | -23% | -13% | -3 | 5%
O=[n+]1ccn([O-])c2ccccc21 | . | 22% | . | 9% | . | .
CCCN(C)C[C@@H]1OCCCC[C@@H](C)Oc2ccc(NS(=O)(=O)c3ccc(OC)cc3)cc2C(=O)N([C@H](C)CO)C[C@@H]1C | . | . | . | . | . | 0%
CN(CC(=O)Nc1ccccc1Br)CC(=O)Nc1ccccc1-c1ccccc1 | . | ? | -7% | ? | . | 123%
N=c1n(CCN2CCCCC2)c2ccccc2n1CC(=O)c1cccc([N+](=O)[O-])c1 | -17 | ? | . | 1.9µM* | 1 | -3%
CC(=O)c1sc(NC(=O)c2ccc(Cl)cc2)nc1C | 71* | 56% | -1% | -19% | 30* | 5%
CCCCN(CCCC)C(=S)N/N=C/c1c(C)[nH]n(-c2ccccc2)c1=O | -9 | 88% | 5% | ? | 1 | 114%
COc1ccc(-c2nc(C(=O)O)cs2)cc1OC | 20 | 76% | 0% | 23% | -3 | 16%
CCOC(=O)C1(C)CCCN1C(=O)c1ccccc1OC (centres undefined) | . | . | . | . | . | -6%
CC(C)NC(=S)N/N=C/c1sc(N2CCCCC2)nc1-c1cccs1 | -11 | 0.83µM* | ? | 0% | 8 | 18%[11.6 µM]
CCc1nnc(NC(=O)CSc2sc3c(O)cc(=O)[nH]c3c2C#N)s1 | 13 | ? | 0% | 26% | -5 | 10µM*
CC(C)N=C(NS(=O)(=O)NC(=O)c1ccccc1)c1ccccc1 | -9 | 28% | 2% | 15% | -10 | 9%
CCOC(=O)c1ccc(NC(=O)CN2CCN(C(=O)c3ccco3)CC2)cc1 | -13 | -3% | -1% | 9.3µM* | -4 | -12%
Cc1cc(-c2nnc(SCc3cccnc3)o2)no1 | 20 | . | -3% | 25% | 22 | 0%
CCn1nnc(NC(=O)c2ccc(-c3ccccc3[N+](=O)[O-])o2)n1 | 38 | 3% | 0% | -10% | 17* | 26%
O=C(OCCNc1nc(-c2ccccc2)nc2ccccc12)c1cccnc1 | -19 | 14% | -4% | -12% | 9 | 5%
COc1ccc(-n2nc3c(c2NC(=O)C(C)Oc2ccccc2)CS(=O)C3)cc1 (centres undefined) | 39 | -10% | 5% | -10% | 5 | -2%
SMILES | Shiga toxin inh | Pf growth 96h | SARS PLpro yeast | Pf growth 48h | CHX counter | AMA1-RON2 inh
CCOC(=O)c1nn(-c2ccc(C)cc2)c(=O)c2c(N)scc12 | -4 | . | -13% | ? | 1 | -8%
CCOC(=O)c1c(C)cc(C)n2c1nc1ccccc12 | 24 | 12µM* | -7% | ? | 13 | 7%
Clc1ccccc1CN1CCN(/N=C/c2ccncc2)CC1 | -3 | 36% | -2% | 4% | 2 | -14%
NNC(=O)c1nn(-c2ccccc2)cc1O | -19 | -2% | 10µM* | -4% | 0 | .
O=S1(=O)N[C@H](Cc2ccccc2)COc2cc(N3CCSCC3)ccc21 | . | . | . | . | . | -3%
CC(C)N1CCc2c(sc(NC(=O)c3ccc(S(=O)(=O)N(C)CC4CCCO4)cc3)c2C(N)=O)C1 (centres undefined) | -9 | ? | -2% | ? | -1 | -11%
Cc1cc2c(N=O)c(NO)ccc2[nH]1 | 50 | 41% | -1% | 3.7µM* | 11 | 21%
COc1ccccc1Cc1c(-c2ccc(C#N)cc2)nc2ccc(C)cn12 | . | . | . | . | . | -6%
COc1ccccc1N1CCN(C(=O)c2cc3cc(C)ccc3[nH]2)CC1 | . | ? | ? | ? | -1 | 6%
CCOCCOC(=O)c1[nH]c2c(c1C)C(=O)CC(c1ccc(N(C)C)cc1)C2 (centres undefined) | 18 | 11% | -3% | ? | 7 | ?
O=C(Nc1ccc(F)cc1)c1ccccc1NC(=O)C1CC=CCC1C(=O)O (centres undefined) | 29 | ? | -1% | 7% | 25 | -2%
CC(=O)Oc1cc2c(cc1Cl)C(c1cccs1)CC1(CC(C)(C)NC(=S)N1)O2 (centres undefined) | 9 | ? | -1% | ? | -2 | 51%
COc1ccc(Br)cc1C1NC(c2ccc3c(c2)OCO3)=CC(c2cc(Cl)ccc2O)N1 (centres undefined) | 90* | . | . | . | 45* | .
COc1ccc(C(=O)c2coc3ccc(O)c(CN4CCOCC4)c23)cc1 | 38* | -25% | 0% | ? | 13* | -6%
Cc1cccc(C)c1NC(=O)c1c(C)nn(-c2ccccc2)c1Cl | -5 | ? | 0% | ? | -1 | -5%
CCOc1ccc(NC(=O)CSc2nccn(-c3ccc4c(c3)OCCO4)c2=O)cc1 | . | ? | 3% | ? | . | 4%
CN(C)Cc1c(O)ccc2cc(-c3nc4ccccc4n3C)c(=O)oc12 | 33 | -26% | 9% | -5% | 20* | 5%
O=[N+]([O-])c1ccccc1/C=C\C=N\N1CCN(c2ccccc2)CC1 | 56 | ? | -2% | -19% | 25* | ?
CCCCNC(=O)/C=C/c1cccs1 | 48* | -24% | 10% | 34% | 33* | -4%
COc1cc(-c2nc3ccccn3c2/N=C/c2cc(OC)c(OC)c(OC)c2)ccc1O | . | . | . | . | . | -5%
Cc1ccc(C)c(N2CC(C(=O)Nc3cc(C)on3)CC2=O)c1 (centres undefined) | 29 | -1% | -2% | 13% | -4 | -10%
CC(=O)c1ccc2oc3ccccc3c(=O)c2c1 | 17* | 131% | -15% | 78% | 15 | -1%
COCCn1c(=NC(=O)c2ccc(S(=O)(=O)N3CCc4ccccc4C3)cc2)sc2cc(OC)ccc21 | -5 | 5.2µM* | 3% | ? | -4 | -7%
C=CCNC(=O)/C(=C/c1cccc([N+](=O)[O-])c1)NC(=O)c1ccco1 | -4 | 75% | 0% | 7% | -3 | 6%
Cc1c(Cl)ccc2sc(NC(=O)c3ccco3)nc12 | 83* | 206% | -21% | 195% | 67* | 6%
